Consider eight compounds from PubChem BioAssay (NCI).

This is part of a sample that, as a whole, favours compounds with a hit. Of some 83,000 tested, about 20% had one in any assay.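 A percent growth of 40 corresponds to 60% growth inhibition; 0 means no net growth; -100 means all cells died. Active threshold: below 10.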 A number with no mark means an inactive call. Calls of active or inactive are those of the source.

What all share (assay): NCI-60 one-dose screen, 48 h (100 = growth as untreated, 0 = no growth, -100 = all killed)
Conditions in all cases: 10 µM unless noted

The test system of experiment [1] is HCT-15 colon.
Experiment [2] concerns HT29 colon.
Experiment [3] concerns SNB-75 CNS.
For experiment [4], the system named is SNB-19 CNS.
The test system of experiment [5] is U251 CNS.
Experiment [6] concerns PC-3 prostate.
Experiment [7] deals with SK-MEL-5 melanoma.
Experiment [8] concerns UACC-62 melanoma.
The test system of experiment [9] is LOX IMVI melanoma.
In experiment [10] the test system is SK-MEL-28 melanoma.
In experiment [11] the test system is SK-MEL-2 melanoma.
In experiment [12] the test system is EKVX NSCLC.
For experiment [13], the system named is SN12C renal.
Experiment [14] relates to UO-31 renal.
Experiment [15] has as its system TK-10 renal.
Experiment [16] deals with ACHN renal.
Experiment [17] deals with CAKI-1 renal.
Experiment [18] concerns A498 renal.
Experiment [19] has as its system CCRF-CEM leukemia.
Experiment [20] has as its system MOLT-4 leukemia.

On to `C/C(=N/O)c1ccc(F)cc1`, for which the growth in experiment [1] was 11.5%; in experiment [2] it was 16.5%; in experiment [3] it was 123%; in [4], 87.8%; in experiment [5] it was 83.2%; in [6] it was 75.5%. The growth was 89.2% in [7]; 78.3% in [8]; 69.5% in experiment [9]; 126% in experiment [10]; 7.9% (active) in [11]; 105% in [12]. Moreover, the growth is 81.4% in experiment [13]; 80.8% in [14]; 92.8% in experiment [15]; -10.4% (active) in experiment [16]; 61% in [17]; 111% in experiment [18]. Besides, the growth in experiment [19] is 87.2%; in experiment [20], 77.7%.

`O=C(CSc1nnc2n1S(=O)(=O)c1ccccc1N2c1ccccc1)Nc1nc2ccc(F)cc2s1`: the growth in experiment [1] is 104%; in experiment [2], 104%; in [3], 85.5%; in experiment [4], 99.6%; in experiment [5], 103%; in experiment [6], 89.5%. The growth was 87.7% in experiment [7]; 81.2% in experiment [8]; 85.8% in [9]; 117% in experiment [10]; 56.8% in [11]; 103% in [12]. The growth is 118% in [13]; -15.4% (active) in experiment [14]; 125% in experiment [15]; 91.3% in experiment [16]; 85.3% in [17]; 122% in [18]. Moreover, the values for the growth in [19] and in [20] were 127% and 86.8%, respectively.

Turning to `COc1cccc(NC(=O)Cn2cc(CN3CCN(c4ccnc5cc(Cl)ccc45)CC3)nn2)c1`, the growth in experiment [1] was 89.8%; in experiment [2] it was 98%; in [3], 75.5%; in [4] it was 88.7%; in experiment [5], 96.3%; in experiment [6], 67.4%. Besides, the growth is 59.3% in [7]; 75.8% in experiment [8]; 86.8% in experiment [9]; 102% in experiment [10]; 106% in experiment [11]; 76.7% in [12]. Besides, the growth in experiment [13] was 92.1%; in experiment [14] it was 62%; in [15], 104%; in experiment [16] it was 85%; in experiment [17], 78%; in experiment [18] it was 104%. Further, the growth in experiment [19] is -45.1% (active); in experiment [20], 50%.

For the compound `CN1CCN(c2ccc(C(=O)Nc3cccc(C#Cc4cccc5[nH]nc(N)c45)c3)cc2C(F)(F)F)CC1`, the growth was -53.9% (active) in experiment [1]; -35.9% (active) in [2]; -38.2% (active) in experiment [3]; -78.4% (active) in experiment [4]; -69.1% (active) in experiment [5]; -75.4% (active) in [6]. The growth was -27.8% (active) in experiment [7]; -79.2% (active) in [8]; -93.8% (active) in experiment [9]; -66.4% (active) in experiment [10]; 27.7% in [11]; 17.1% in experiment [12]. Also, the growth in experiment [13] was 3.37% (active); in [14], -62% (active); in [15], -30.2% (active); in experiment [16] it was -46.2% (active); in experiment [17] it was -96.2% (active); in experiment [18], 5.93% (active). The growth is -25.3% (active) in experiment [19] and -56.3% (active) in experiment [20].

In the case of `Fc1cc(F)cc(C(c2c[nH]c3ccccc23)c2c[nH]c3ccccc23)c1`, the growth in experiment [1] is 79.5%; in [2] it was 99.1%; in [3], 106%; in [4] it was 104%; in experiment [5] it was 101%; in experiment [6] it was 67.1%. Further, the growth was 88.2% in experiment [7]; 84.9% in experiment [8]; 83.5% in [9]; 101% in experiment [10]; 58.8% in experiment [11]; 80.6% in experiment [12]. Further, the growth is 95.7% in [13]; 52.9% in experiment [14]; 144% in experiment [15]; 87.7% in experiment [16]; 90.9% in experiment [17]; 71.7% in experiment [18]. Besides, the growth in [19] was 89.1%; in experiment [20] it was 81.8%.

As to `COC(=O)CCC(=O)C(=O)OC`, the growth was 16.6% [10 mM] in [1]; -9.41% [10 mM] (active) in [2]; 19% [10 mM] in experiment [3]; 12.6% [10 mM] in [4]; 3.32% [10 mM] (active) in experiment [5]; -5.82% [10 mM] (active) in [6]. In addition, the growth in [7] is 64% [10 mM]; in experiment [8], -52.8% [10 mM] (active); in [9], -19.9% [10 mM] (active); in [10], -1.85% [10 mM] (active); in experiment [11], -34.9% [10 mM] (active); in experiment [12], 23.7% [10 mM]. Further, the growth in [13] is 0.923% [10 mM] (active); in experiment [14], -9.29% [10 mM] (active); in experiment [15], -8.5% [10 mM] (active); in [16], 6.94% [10 mM] (active); in experiment [17] it was 10.2% [10 mM]; in experiment [18], -72.8% [10 mM] (active). For the same compound, the growth in experiment [19] was -7.36% [10 mM] (active); in experiment [20], -11.4% [10 mM] (active).

As for `COc1ccc(-c2nc(SCC(C)C)nc(N/N=C\c3ccc(F)cc3)c2C#N)cc1`, the growth in experiment [1] is 85.3%; in [2], 90.5%; in experiment [3], 80%; in [4] it was 81%; in experiment [5] it was 94.5%; in [6], 84.9%. Moreover, the growth in experiment [7] was 103%; in experiment [8], 88.6%; in experiment [9] it was 97.4%; in experiment [10] it was 98.8%; in experiment [11], 104%; in [12], 93.9%. For the same compound, the growth in experiment [13] was 78.6%; in experiment [14], 67.2%; in experiment [15] it was 81.5%; in experiment [16], 30.3%; in experiment [17], 91.1%; in experiment [18], 74.4%. Moreover, the growth was 82.3% in experiment [19] and 88.2% in [20].

As to `CC(C)NC1CCC(Nc2ccnc3cc(Cl)ccc23)CC1` (stereo not given), the growth was 99.1% in experiment [1]; 77.5% in experiment [2]; 83.7% in experiment [3]; 109% in experiment [4]; 87.7% in experiment [5]; 78.6% in experiment [6]. The growth in experiment [7] was 90.8%; in experiment [8], 97.3%; in experiment [9] it was 86.6%; in [10] it was 101%; in experiment [11], 116%; in [12], 97.1%. Further, the growth in [13] is 102%; in experiment [14], 68.8%; in [15], 86.8%; in experiment [16] it was 96.8%; in experiment [17], 121%; in [18] it was 89.2%. Also, the growth in experiment [19] was -32.1% (active); in experiment [20] it was 69.2%.
